Laboratory results: PubChem BioAssay AID1628 (Sanford-Burnham Center for Chemical Genomics, 2009)
The campaign covered roughly 190,000 compounds. About 930 (0.49%) were called active. The list shows a part of the results. Measured potencies and affinities stand elsewhere. Unmarked numbers belong to inactive results.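 Rule for the calls: active = z-score of insulin promoter reporter brightness in nuclei below -3 at 5 µM, with at least 500 cells counted; inconclusive = wells with under 500 cells, flagged as toxic or sparse; inactive = the rest.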

Assay: insulin promoter down-regulators in MIN6 cells, imaging, high-content screening, mouse beta cells (AID 1628)
Details: MIN6 insulin promoter GFP reporter, at 5 µM, active compounds read low
`COc1cccc(N2CCN(c3ncccn3)CC2)c1` showed a z-score of 3.1.
Compound `COc1ccc(/C(O)=C/c2nc3ccc(C(=O)NCCc4cccc(C)c4)cc3[nH]c2=O)cc1OC` has a z-score of 4.75.
With `CCOC(=O)c1cnc(-n2nc(C)cc2C)nc1NCc1ccccc1` the z-score was -3.75 (active).
With `CN1CC=C2C(C#N)=C(N)C(C#N)(C#N)C(c3cccc(Cl)c3Cl)C2C1` (stereo not given) the z-score was 14.1.
In the case of `Cc1cccc(OCC2=N/C(=C\N(C)C)C(=O)O2)c1`, the z-score is reported as 2.11.
`Cc1[nH]c2ccccc2c1Cc1nnc(SCC(N)=O)o1` gave a z-score of 4.82.
In the case of `O=C(OCC(=O)c1ccc[nH]1)c1ccccc1`, the z-score is reported as 2.07.
`O=C(N=C1SCC(=O)N1c1ccccc1Cl)c1ccccc1` gave a z-score of 5.04.
With `COc1cc(OC)cc(-c2cc3nc4c(c(N5CCN(c6ncccn6)CC5)n3n2)CCCC4)c1` the z-score was -3.61 (active).
With `Cc1oc(C)c2c(=O)ccc3c(c12)OC(N)=C(C#N)C3c1ccccc1Cl` (stereo not given) the z-score was 6.29.
For `CCN1CCN(c2cc(C)c3cc(NC(=O)Cc4ccccc4OC)ccc3n2)CC1`, the z-score was -4.89 (active).
`CC(C)(C)NC(=O)c1nn(Cc2ccccc2)c(=O)c2ccccc12` gave a z-score of 1.76.
`Clc1cccc(-c2cc3nc4c(c(N5CCNCC5)n3n2)CCCC4)c1` gave a z-score of -0.83.
`O=C1S/C(=C\c2ccc(N3CCOCC3)o2)C(=O)N1c1ccccc1` gave a z-score of 12.7.
Compound `CCc1ccccc1NC1=CC(=O)CC(C)(C)C1` has a z-score of 1.6.
For `COc1ccc(S(=O)(=O)N2CCN(c3ccc4nnc(-c5ccc(F)cc5)n4n3)CC2)cc1`, the z-score was -4.36 (active).
In the case of `COCCNC(=S)N/N=C/c1ccc(-c2ccc([N+](=O)[O-])cc2)o1`, the z-score is reported as 5.22.
Work on `Cc1ccc(S(=O)(=O)N2CCCC2C(=O)N(C)Cc2cccs2)cc1` (stereo not given) yielded a z-score of 4.2.
`CN(C)CCOCCOc1ccccc1-c1ccccc1` gave a z-score of 4.97.
With `Cc1cc(N2CCC(C(=O)N3CCN(c4cccc(C)c4C)CC3)CC2)n2ncnc2n1` the z-score was -4.36 (active).
In the case of `N#Cc1c(NC(=S)NC(=O)c2ccccc2)sc2c1CCN(CCc1ccccc1)C2`, the z-score is reported as 5.28.
`CCCOC(=O)CSc1nnc(-c2ccc(Cl)cc2Cl)o1` gave a z-score of -1.15.
In the case of `CC1(C)NC(=O)N(CCCCOc2ccc3c(c2)CCC3)C1=O`, the z-score is reported as -1.15.
With `COc1cccc(NC(=O)N2CCCC2C(=O)NC(C)C)c1` (stereo not given) the z-score was -5.72 (active).
In the case of `CC1CCC(C(C)C)C(OC(=O)C[n+]2cc(-c3ccc(Cl)cc3)n3c2CCCCC3)C1` (stereo not given), the z-score is reported as -4.3 (active).
With `C=C(C)Cn1c(=S)[nH]c2ccccc2c1=O` the z-score was -6.61 (active).
With `CS(=O)(=O)N1CCc2cc(-c3csc(NC(=O)Cc4cccs4)n3)ccc21` the z-score was -3.24 (active).
In the case of `COC(=O)c1ccc(Cl)c(-c2ccc(/C=N/NC(=O)Nc3ccccc3)o2)c1`, the z-score is reported as -3.3 (active).
In the case of `CC(C)Cn1c(=O)c2c(nc3n2CCCN3CCc2ccccc2)n(C)c1=O`, the z-score is reported as -4.13 (active).
Work on `N#Cc1c(C(F)(F)F)cc(-c2ccccc2)nc1SCc1nc(N)nc(N2CCOCC2)n1` yielded a z-score of 15.4.
`COc1ccc2c(=O)c(-c3ccccc3)coc2c1` gave a z-score of -0.45.
For `O=C1c2cccc3c(N4CCCCC4)ccc(c23)C(=O)N1c1ccc(O)cc1`, the z-score was 6.1.
Compound `CN1CCNC(=O)C1CC(=O)NCCC1=CCCCC1` (stereo not given) has a z-score of 3.77.
In the case of `Cc1ccc(OCCn2nc3ccccc3n2)c(C)c1`, the z-score is reported as -6.61 (active).
With `O=C(N/N=C/c1ccc(O)cc1O)c1ccc(CN2C(=O)c3cccc4cccc2c34)cc1` the z-score was -3.91 (active).
Compound `O=C(c1ccc2c(c1)OCO2)N1CCc2ccccc2C1` has a z-score of -0.76.
For `CC(=O)N1CCOCCOCCN(C(C)=O)CCOCC1`, the z-score was 2.13.
For `CCN(C(=O)COC(=O)c1cccnc1Nc1cccc(C(F)(F)F)c1)C1CCS(=O)(=O)C1` (stereo not given), the z-score was -4.37 (active).
In the case of `O=C(NNC(=O)c1cccnc1)NC12CC3CC(CC(C3)C1)C2`, the z-score is reported as -3.86 (active).
For `CCn1c(COc2ccc(=O)n(-c3ccccc3)n2)nnc1SCc1ccccc1C`, the z-score was -4.23 (active).
In the case of `COc1ccc(N(CC(=O)Nc2cc(OC)ccc2OC)S(C)(=O)=O)cc1`, the z-score is reported as 0.8.
Compound `CCN(CC)c1ccc(NC(=O)C2CC3CCC2C3)cc1` (stereo not given) has a z-score of -2.14.
With `Cc1cc(/C=C2\SC(=S)NC2=O)c(C)n1-c1ccc(O)cc1` the z-score was 3.66.
With `O=C1C=C(c2ccccc2)C[C@H](c2cccs2)[C@H]1n1nnc([N+](=O)[O-])n1` the z-score was -3.36 (active).
In the case of `CCc1ccc(NC(=S)NCC2CCCN2CC)cc1` (stereo not given), the z-score is reported as 3.74.
`COc1ccc(Nc2c(-c3ccco3)nc3ccc(C)cn23)cc1` gave a z-score of 5.18.
With `CCN(C#N)c1nc(NC(C)C)nc(NC(C)C)n1` the z-score was -6.16 (active).
For `CN(C)C(=O)C12CCC(C)(c3nc4ccccc4nc31)C2(C)C` (stereo not given), the z-score was 3.42.
`Cc1cc(NC(=S)N(Cc2ccc(Br)cc2)Cc2ccc(C(=O)O)cc2)ccc1Cl` showed a z-score of 3.8.
`CC(=O)C1=C(C)NC(SCC(=O)c2ccc(Cl)c(Cl)c2)=C(C#N)C1c1ccco1` (stereo not given) gave a z-score of 3.16.
